A number with no mark means an inactive call. Calls of active or inactive are those of the source. Cut-off read from the data, not from the text of the source: active = fold change permeability below about 0.7 or above about 1.3; inactive = in between.

The test is described as follows: compounds altering in vitro BBB leakiness – cell-based, FITC-avidin fluorescence, HTS, primary screen (AID 1963498). Note: test concentration not given here. To be noted: brain endothelial barrier, actives lie on both sides.
As for `CCN(CC)CCOc1ccc(/C(=C(/Cl)c2ccccc2)c2ccccc2)cc1`, the fold change permeability was 1.2.

For `CO[C@H]1O[C@@H]2O[C@@]3(C)CC[C@H]4[C@H](C)CC[C@@H]([C@H]1C)[C@@]24OO3`, the fold change permeability was 0.8.

As for `OC[C@H]1NC[C@@H](O)[C@@H]1O`, the fold change permeability was 1.

As to `CN1CCC(=C2c3ccccc3CC(=O)c3sccc32)CC1`, the fold change permeability was 1.4 (active).

With `N=S(=O)(O)Cc1noc2ccccc12`, the fold change permeability is 1.9 (active).

`Cc1ccc(=O)n(-c2ccccc2)c1`: the fold change permeability is 1.

On to `Cc1ccc(-n2sc(=O)n(Cc3ccc(F)cc3)c2=O)cc1`, for which the fold change permeability is 1.1.

In the case of `Oc1cc2c(cc1O)CN(C(=S)NCCc1ccc(Cl)cc1)CCC2`, the fold change permeability is 1.8 (active).

Turning to `CC1(C)CC=C(c2cnc3ccccc3c2)c2cc(C(=O)Nc3ccc(C(=O)O)cc3)ccc21`, the fold change permeability was 1.1.

As for `Cc1cccc(/C=C/c2ccccc2)n1`, the fold change permeability is 1.2.

For `Cc1nc(Nc2cnn(C3CCNCC3)c2)nc2c1N(C)C(=O)c1cc3ccccc3cc1N2C`, the fold change permeability is 1.

For the compound `CCN(CC)CCNC(=O)c1ccc(NC(C)=O)cc1`, the fold change permeability was 1.1.

For the compound `CNCCC(Oc1ccccc1C)c1ccccc1` (centres undefined), the fold change permeability was 0.7 (active).

In the case of `N#CC(=C(/N)Sc1ccccc1N)/C(C#N)=C(\N)Sc1ccccc1N`, the fold change permeability was 1.6 (active).

On to `Oc1cc(O)c2c(c1)O[C@H](c1ccc(O)c(O)c1)[C@@H](O)C2`, for which the fold change permeability was 0.8.

As to `COC(=O)[C@@H](N)Cc1ccc(O)c(O)c1`, the fold change permeability was 1.

As for `CN1Cc2c(N)cccc2C(c2ccccc2)C1` (centres undefined), the fold change permeability was 1.

As to `Cc1c(C(C)C)c(=O)n(-c2ccc(S(=O)(=O)NCCOc3ccccc3)cc2)n1C`, the fold change permeability is 1.3 (active).

`COc1ccc(-c2ccc(N)[n+](CCCC(=O)O)n2)cc1`: the fold change permeability was 0.8.

With `COc1cc2ncnc(Nc3cccc(Br)c3)c2cc1OC`, the fold change permeability was 1.1.

With `COc1ccccc1N1CCN(CCN(C(=O)C2CCCCC2)c2ccccn2)CC1`, the fold change permeability is 2 (active).

Regarding `CN(C)CCCN1c2ccccc2Sc2ccc(Cl)cc21`, the fold change permeability was 1.1.

Consider `CC1(C)CO[C@@H](CC(=O)O)CN1`, for which the fold change permeability is 1.2.

As for `Nc1nc(Cl)nc2c1ncn2[C@@H]1O[C@H](CO)[C@@H](O)[C@H]1O`, the fold change permeability is 0.9.

For `NCCS`, the fold change permeability was 0.9.

As to `C[N+](C)(C)CCOC(=O)CCC(=O)OCC[N+](C)(C)C`, the fold change permeability was 0.9.

In the case of `COC(=O)C1=C(C)NC(C)=C(C(=O)OC(C)(C)CN(C)CCC(c2ccccc2)c2ccccc2)C1c1cccc([N+](=O)[O-])c1` (centres undefined), the fold change permeability was 1.1.

`Cn1cc(C2=C(c3ccc(Cl)cc3Cl)C(=O)NC2=O)c2ccccc21`: the fold change permeability is 3.6 (active).

As for `NCCCC(N)(C(=O)O)C(F)F` (centres undefined), the fold change permeability is 0.8.

On to `N#Cc1cc([N+](=O)[O-])c2sc(C(N)=O)[n+]([O-])c2c1`, for which the fold change permeability is 1.3 (active).

In the case of `Cn1c(=O)c2c(ncn2CC2OCCO2)n(C)c1=O`, the fold change permeability is 1.

On to `Clc1ccc2c(c1)C(N1CCNCC1)=Nc1ccccc1O2`, for which the fold change permeability was 1.2.

`Cc1cc(C)c(/C=C2\C(=O)Nc3ccccc32)[nH]1`: the fold change permeability is 23.2 (active).

On to `NC(=O)CC[C@H](N)C(=O)O`, for which the fold change permeability is 0.8.

Regarding `OCCN1CCN(CCCN2c3ccccc3Sc3ccc(C(F)(F)F)cc32)CC1`, the fold change permeability was 1.4 (active).

As to `CN1C2CCC1CC(OC(=O)C(O)c1ccccc1)C2` (centres undefined), the fold change permeability was 1.1.

With `NC(N)=Nc1nc(CSCC/C(N)=N/S(N)(=O)=O)cs1`, the fold change permeability is 0.9.

Consider `Nc1ccc(CCNc2ncnc3c2ncn3C2OC(CO)C(O)C2O)cc1` (centres undefined), for which the fold change permeability is 1.

In the case of `C[C@]12CC[C@@H]3c4ccc(O)cc4CC[C@H]3[C@@H]1CCC2=O`, the fold change permeability was 0.9.

These data come from PubChem BioAssay.
